Experimental data as given in PubChem BioAssay.
Calls of active or inactive are those of the source.

How the values were obtained:
[1] = target: Albumin (Bos taurus) (UniProt P02769); test: compounds binding labelled BSA control protein – biochemical, small-molecule microarray, Alexa647 label, 635/667 nm fluorescence, artefact control for SMM control protein annotation, profiling panel (AID 1118); conditions: BSA-A647 binding, fluorescence 635 nm, higher = more signal;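 also: score merges 667 nm emission intensity and signal-to-noise per printed compound spot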
Albumin (Bos taurus), sequence (P02769 whole entry, looked up): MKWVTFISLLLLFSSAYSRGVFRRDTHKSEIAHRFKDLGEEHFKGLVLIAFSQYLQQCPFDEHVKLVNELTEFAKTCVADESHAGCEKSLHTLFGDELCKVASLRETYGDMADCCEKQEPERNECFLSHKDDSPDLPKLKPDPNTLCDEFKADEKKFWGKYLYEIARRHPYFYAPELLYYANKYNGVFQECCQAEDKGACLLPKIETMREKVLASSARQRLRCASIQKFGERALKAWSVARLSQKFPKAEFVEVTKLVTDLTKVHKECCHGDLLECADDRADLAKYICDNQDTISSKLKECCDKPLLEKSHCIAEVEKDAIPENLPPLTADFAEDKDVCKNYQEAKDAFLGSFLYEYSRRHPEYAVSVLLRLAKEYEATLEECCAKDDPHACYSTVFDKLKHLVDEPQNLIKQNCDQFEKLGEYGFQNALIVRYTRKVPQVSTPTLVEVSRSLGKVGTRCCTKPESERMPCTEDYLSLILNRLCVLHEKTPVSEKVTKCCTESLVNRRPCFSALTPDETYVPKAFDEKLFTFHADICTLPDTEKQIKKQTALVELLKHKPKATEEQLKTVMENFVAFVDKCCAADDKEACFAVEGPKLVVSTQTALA

[2] = probe aXIP binding to arrayed compounds – biochemical, NeuroSMM set, 635/667 nm fluorescence, primary screen (AID 1119); conditions: small-molecule microarray, higher = more signal, called active from +8 up or from −8 down;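 also: probe is the protein aXip251-270 applied at 1 µg/mL to compound-printed slides; binding of probe to printed compounds measured as 667 nm fluorescence plus signal to noise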
[3] = probe aNOTCH3 binding on compound microarray – biochemical, small-molecule microarray, 635/667 nm fluorescence, primary screen (AID 1120); conditions: higher = more signal;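 also: probe is a biotin-tagged antibody raised against NOTCH3 rather than NOTCH3 protein; score merges spot fluorescence near 667 nm with spot signal to noise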
[4] = probe aNOTCH2 binding on compound microarray – biochemical, small-molecule microarray, 635/667 nm fluorescence, primary screen (AID 1121); conditions: higher = more signal;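 also: score merges feature fluorescence read at 667 nm with its signal to noise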
[5] = target: Carbonic anhydrase 2 (Homo sapiens) (UniProt P00918); test: compounds binding carbonic anhydrase 2 – biochemical, small-molecule microarray, Alexa647-labelled CAII, profiling panel (AID 1122); conditions: CAII-A647 binding fluorescence, higher = more signal
[6] = COS7 lysate on small-molecule microarray, probe aHis, 635 nm (AID 1123); conditions: COS7 cell lysate, fluorescence, higher = more signal;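 also: z-score combines 667nm fluorescence intensity with signal-to-noise per printed compound spot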
[7] = probe aLAP1 signal on lysate-treated microarray – cell lysate, small-molecule microarray, COS7 lysate, primary screen (AID 1124); conditions: probe aLAP1, fluorescence, higher = more signal;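 also: lysate comes from COS7 cells expressing LAP1 and is applied at 0.3 µg/mL; score merges spot fluorescence near 667 nm with signal-to-noise over triplicate slides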
[8] = test system: Sam68 (KHDRBS1); test: compounds binding KHDRBS1 protein – biochemical, small-molecule microarray, 635 nm fluorescence, primary screen (AID 1125); conditions: higher = more signal;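 also: score merges 667 nm channel intensity with signal to noise over triplicate slides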
[9] = test system: Chordin-like protein 2 (CHRDL2); test: compounds binding chordin-like 2 – biochemical, small-molecule microarray, 635 nm fluorescence, primary screen (AID 1126); conditions: fluorescence 635 nm, higher = more signal;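 also: printed compound slides probed with Chrdl2 protein at 4 µg/mL for 1 h at 4 C; score merges 667 nm emission intensity with signal to noise over three replicate slides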
[10] = target: Concanavalin-A (Canavalia ensiformis) (UniProt P02866); test: compounds binding concanavalin A lectin – biochemical, small-molecule microarray, Alexa647 label, 635 nm, artefact control for SMM control protein annotation, primary screen (AID 1127); conditions: ConA-A647 binding fluorescence, higher = more signal;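 also: z combines 667 nm emission intensity with signal-to-noise across three replicate slides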
Concanavalin-A (Canavalia ensiformis), sequence (P02866 whole entry, looked up): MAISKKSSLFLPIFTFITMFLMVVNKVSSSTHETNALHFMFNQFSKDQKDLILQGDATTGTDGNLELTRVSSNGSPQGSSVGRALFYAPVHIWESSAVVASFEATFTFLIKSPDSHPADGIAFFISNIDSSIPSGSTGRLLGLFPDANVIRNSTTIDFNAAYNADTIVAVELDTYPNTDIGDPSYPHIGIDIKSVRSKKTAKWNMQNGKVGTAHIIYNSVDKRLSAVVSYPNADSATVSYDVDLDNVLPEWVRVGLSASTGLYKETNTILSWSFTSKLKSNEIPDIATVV

[11] = compounds binding Alexa647 anti-His antibody – biochemical, small-molecule microarray, 635 nm fluorescence, artefact control for SMM control protein annotation, primary screen (AID 1128); conditions: higher = more signal;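 also: score merges feature fluorescence with signal-to-noise for each printed compound spot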
[12] = test system: Human papillomavirus type 1a E7 protein (residues 1-88); test: HPV1a E7 small-molecule binders, primary screen, biochemical, small-molecule microarray, residues 1-88, 635 nm (AID 1129); conditions: small-molecule microarray binding, fluorescence 635 nm; higher = more signal
[13] = target: Focal adhesion kinase 1 (Homo sapiens) (UniProt Q05397); test: PTK2 protein binding on printed compound slides – biochemical, small-molecule microarray, 635/667 nm fluorescence, BSA, DTT, primary screen (AID 1130); conditions: 635 nm fluorescence, higher = more signal;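 also: composite of spot emission at 667 nm and signal to noise over triplicate slides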
Focal adhesion kinase 1 (Homo sapiens), sequence (Q05397 whole entry, looked up): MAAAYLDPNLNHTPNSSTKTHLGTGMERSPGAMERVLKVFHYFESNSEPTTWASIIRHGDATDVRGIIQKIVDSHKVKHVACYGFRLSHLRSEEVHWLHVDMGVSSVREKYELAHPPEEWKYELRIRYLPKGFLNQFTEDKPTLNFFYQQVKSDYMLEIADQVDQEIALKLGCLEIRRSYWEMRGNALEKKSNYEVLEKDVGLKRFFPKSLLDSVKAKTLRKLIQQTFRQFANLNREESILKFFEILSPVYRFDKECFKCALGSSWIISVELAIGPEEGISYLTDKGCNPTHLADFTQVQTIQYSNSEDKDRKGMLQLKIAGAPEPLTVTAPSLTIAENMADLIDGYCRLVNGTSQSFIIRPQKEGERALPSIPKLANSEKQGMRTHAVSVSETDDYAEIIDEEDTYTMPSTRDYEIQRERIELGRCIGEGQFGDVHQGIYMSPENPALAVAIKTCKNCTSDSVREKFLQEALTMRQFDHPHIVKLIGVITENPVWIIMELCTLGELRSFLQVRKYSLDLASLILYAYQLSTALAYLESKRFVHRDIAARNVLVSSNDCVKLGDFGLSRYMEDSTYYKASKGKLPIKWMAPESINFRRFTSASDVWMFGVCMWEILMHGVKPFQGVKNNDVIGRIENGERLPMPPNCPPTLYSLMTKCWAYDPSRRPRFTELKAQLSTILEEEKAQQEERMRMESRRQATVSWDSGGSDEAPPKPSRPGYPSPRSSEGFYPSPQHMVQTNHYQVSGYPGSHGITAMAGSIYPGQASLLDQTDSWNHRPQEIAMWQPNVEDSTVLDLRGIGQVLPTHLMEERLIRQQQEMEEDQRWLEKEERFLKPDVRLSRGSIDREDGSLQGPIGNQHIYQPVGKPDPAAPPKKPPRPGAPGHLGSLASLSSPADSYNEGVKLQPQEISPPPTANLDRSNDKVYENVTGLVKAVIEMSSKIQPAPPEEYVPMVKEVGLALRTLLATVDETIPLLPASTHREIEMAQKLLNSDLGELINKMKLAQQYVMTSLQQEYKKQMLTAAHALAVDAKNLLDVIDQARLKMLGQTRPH

[14] = test system: Fibrinogen (Alexa647-labelled); test: Alexa647-fibrinogen binding to printed small molecules – biochemical, small-molecule microarray, 635/667 nm fluorescence, artefact control for SMM control-protein annotation, profiling panel (AID 1131); conditions: fibrinogen-A647 binding fluorescence, higher = more signal;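 also: z-score merges 667 nm fluorescence with per-spot signal-to-noise over triplicate slides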
[15] = target: Follistatin (Homo sapiens) (UniProt P19883); test: FST protein binding to printed compounds – biochemical, small-molecule microarray, 635/667 nm fluorescence, primary screen (AID 1132); conditions: 635 nm fluorescence, higher = more signal
Follistatin (Homo sapiens), sequence (P19883 whole entry, looked up): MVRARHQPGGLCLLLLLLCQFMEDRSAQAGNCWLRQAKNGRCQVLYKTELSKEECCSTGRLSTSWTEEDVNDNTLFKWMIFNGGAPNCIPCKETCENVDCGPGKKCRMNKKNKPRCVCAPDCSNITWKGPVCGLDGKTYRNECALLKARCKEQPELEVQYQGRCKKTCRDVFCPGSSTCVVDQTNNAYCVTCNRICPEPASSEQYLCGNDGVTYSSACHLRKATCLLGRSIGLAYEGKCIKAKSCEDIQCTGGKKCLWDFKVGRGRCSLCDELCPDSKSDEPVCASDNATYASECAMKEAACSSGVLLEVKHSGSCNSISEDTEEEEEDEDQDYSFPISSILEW

[16] = target: Fibroblast growth factor 2 (Homo sapiens) (UniProt P09038); test: basic fibroblast growth factor binding to printed compounds – biochemical, small-molecule microarray, 635/667 nm fluorescence, primary screen (AID 1133); conditions: FGF2, fluorescence 635/667, higher = more signal
Fibroblast growth factor 2 (Homo sapiens), sequence (P09038 whole entry, looked up): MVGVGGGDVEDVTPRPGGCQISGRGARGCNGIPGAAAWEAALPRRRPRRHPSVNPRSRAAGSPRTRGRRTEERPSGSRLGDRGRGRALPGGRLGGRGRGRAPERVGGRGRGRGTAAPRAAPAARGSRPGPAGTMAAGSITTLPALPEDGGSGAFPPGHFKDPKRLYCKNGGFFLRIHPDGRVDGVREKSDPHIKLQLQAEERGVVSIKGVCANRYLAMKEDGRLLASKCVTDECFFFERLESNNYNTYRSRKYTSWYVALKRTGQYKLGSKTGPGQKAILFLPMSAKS

[17] = JC-1 mitochondrial potential readout, lung cancer cells – cell-based, A549, JC-1 fluorescence, basal, 24 h, 100 nL, profiling panel (AID 1138); conditions: higher = more signal;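 also: A549 lung adenocarcinoma cells under basal conditions with no added stimulus; test concentration not given here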
[18] = test system: Lefty1; test: Lefty1 protein binding to printed compounds – biochemical, small-molecule microarray, 635/667 nm fluorescence, primary screen (AID 1139); conditions: fluorescence 635/667, higher = more signal
[19] = test system: wheat germ agglutinin (Triticum aestivum), Alexa647-labelled; test: Alexa647-WGA lectin binding to printed small molecules – biochemical, small-molecule microarray, 635/667 nm fluorescence, artefact control for SMM control-protein annotation, profiling panel (AID 1140); conditions: WGA-A647 binding, 635 nm fluorescence, higher = more signal;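 also: score merges 667 nm feature emission with signal to noise over triplicate slides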
[20] = target: Luciferin 4-monooxygenase (Photinus pyralis) (UniProt P08659); test: inhibition of purified Photinus pyralis luciferase – biochemical, luminescence, purified enzyme, 2006 set, primary screen (AID 1141); conditions: purified firefly luciferase, SteadyGlo luminescence, 30 min; higher = more signal, called active from +8 up or from −8 down;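 also: cell-free assay with purified firefly luciferase at 100 ng per well in PBS; test concentration not given here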
Luciferin 4-monooxygenase (Photinus pyralis), sequence (P08659 whole entry, looked up): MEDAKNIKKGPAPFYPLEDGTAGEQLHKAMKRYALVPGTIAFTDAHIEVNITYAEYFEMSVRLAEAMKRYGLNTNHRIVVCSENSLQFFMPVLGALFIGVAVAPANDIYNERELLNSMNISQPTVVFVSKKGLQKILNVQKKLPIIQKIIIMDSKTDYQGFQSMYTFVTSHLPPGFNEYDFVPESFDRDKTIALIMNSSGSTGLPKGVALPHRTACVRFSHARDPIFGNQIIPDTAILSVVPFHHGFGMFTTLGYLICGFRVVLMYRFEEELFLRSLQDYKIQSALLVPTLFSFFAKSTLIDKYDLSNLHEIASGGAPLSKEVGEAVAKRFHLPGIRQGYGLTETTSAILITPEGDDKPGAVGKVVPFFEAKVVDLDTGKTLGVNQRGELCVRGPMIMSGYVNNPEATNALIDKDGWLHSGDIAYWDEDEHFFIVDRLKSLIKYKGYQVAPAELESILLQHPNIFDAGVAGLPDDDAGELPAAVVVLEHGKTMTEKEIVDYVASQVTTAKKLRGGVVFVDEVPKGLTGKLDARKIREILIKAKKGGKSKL

Row | Structure (SMILES) | composite z-score [1] | composite Z-score [2] | composite z-score [3] | composite z-score [4] | composite z-score [5] | composite z-score [6] | composite z-score [7] | composite z-score [8] | composite z-score [9] | composite z-score [10] | composite z-score [11] | composite z-score [12] | composite z-score [13] | composite z-score [14] | composite z-score [15] | composite z-score [16] | z-score [17] | composite z-score [18] | composite z-score [19] | z-score [20]
1 | COC(=O)[C@H](Cc1ccccc1)N[C@@H](/C=C/C1CC1)[C@H](O)Cc1ccccc1 | 0.0881 | -0.16 (inactive) | -0.246 | -0.244 | 0.209 | -0.255 | 0.0885 | -0.0844 | -0.0635 | 0.65 | -0.477 | -0.236 | -0.415 | 0.475 | -0.405 | -0.489 | -0.349 | -0.21 | 0.319 | 0.702 (inactive)
2 | CCCCN1CC=CC23O[C@@H]4C=CCCOC(=O)C4[C@H]2C(=O)N(CCCCCCO)[C@@H]3C1=O (stereo not given in full) | 0.339 | 0.0289 (inactive) | -0.275 | -0.175 | 0.876 | 0.376 | 0.316 | 0.474 | -1 | -0.254 | 0.435 | -0.268 | 0.0134 | -0.796 | 0.0593 | -0.88 | 0.807 | 1.28 | 0.379 | -0.947 (inactive)
3 | CCC(CC)C(O)C1C=CC2C(=O)NC(=O)C2N1Nc1ccccn1 (stereo not given) | 0.958 | -0.248 (inactive) | -0.0219 | -0.0438 | 0.763 | 0.864 | -0.019 | 0.0905 | 0.416 | 0.228 | 0.823 | -0.0365 | 0.268 | -0.206 | 0.872 | 0.0277 | 0.693 | -0.0021 | 0.0789 | -0.0791 (inactive)
4 | [N-]=[N+]=Nc1ccccc1[C@H]1OC(c2ccc(OCCCO)cc2)=N[C@@]1(CCS(=O)(=O)c1ccccc1)C(N)=O | 0.485 | 0.211 (inactive) | 0.264 | 0.113 | 0.795 | 1.43 | 0.469 | 1.22 | 0.0869 | 0.868 | 2.95 | 1.22 | 0.26 | 0.938 | 0.794 | 0.0263 | 0.118 | -0.142 | 1.21 | -6.6 (inactive)
5 | [N-]=[N+]=NCc1ccccc1[C@@H]1OC(c2ccc(OCCCO)cc2)=N[C@]1(Cc1ccccc1)C(=O)NCC(O)CO (stereo not given in full) | 1.05 | 1.57 (inactive) | 0.271 | 0.109 | 0.546 | 3.09 | 1.18 | 1.22 | -0.549 | 0.306 | 1.9 | 1.19 | 0.443 | 0.958 | 0.973 | 1.52 | 0.529 | -1.3 | 0.718 | -0.0075 (inactive)
6 | Cc1ccc([C@@H]2C[C@@H](Sc3ccccc3)[C@H](C(=O)O)CN2S(=O)(=O)c2ccc(C)cc2)cc1 | 0.26 | -0.571 (inactive) | 0.171 | 0.0019 | 0.726 | 2.89 | 0.986 | 1.29 | -0.144 | 1.03 | 1.98 | 1.26 | 0.373 | 0.956 | 0.868 | 0.507 | -1.42 | 0.589 | 1.14 | 1.88 (inactive)
7 | O=C(CS)NCCCCCCNC(=O)[C@@H]1C[C@@H]2C(=O)N[C@@H](Cc3ccccc3)C(=O)N2[C@@H]1c1cccc(OCCO)c1 | -0.623 | 0.439 (inactive) | 0.169 | -0.0248 | 0.567 | 2.28 | -0.488 | 1.29 | 0.892 | 1.15 | 3.09 | 1.23 | 0.385 | 0.54 | 1.33 | 1.76 | -0.714 | 0.823 | 0.1 | -1.09 (inactive)
8 | CC(C)(C)OC(=O)CC[C@]1(C(=O)N2CCOCC2)N=C(c2ccc(OCCCO)cc2)O[C@H]1c1ccccc1N=[N+]=[N-] | 0.55 | 0.103 (inactive) | 0.133 | 0.119 | 0.743 | 2.36 | 0.947 | 1.28 | -0.135 | 0.973 | 2.82 | 1.27 | 0.566 | 0.946 | 1.18 | 0.449 | 2.26 | 0.146 | 1.02 | -9.23 (active)
9 | O=C1C[C@@](C(=O)NCCN2CCOCC2)(c2ccc([N+](=O)[O-])cc2)[C@@H](c2ccc(CO)cc2)N1CC12CC3CC(CC(C3)C1)C2 | 0.0577 | 0.0308 (inactive) | 0.0208 | -0.084 | 0.548 | 2.53 | 0.0978 | 1.29 | 0.901 | 0.926 | 2.5 | 1.25 | 0.296 | 0.904 | 1.34 | 1.13 | -0.712 | 0.646 | 1.09 | -0.988 (inactive)
10 | CC(C)C(O)C1C=CC2C(=O)NC(=O)C2N1Nc1ccc(Cl)cc1Cl (stereo not given) | 0.523 | 0.449 (inactive) | -0.0414 | -0.0659 | 0.751 | 1.78 | 1.33 | 0.531 | -0.827 | -0.478 | 1.03 | 1.19 | 1.08 | 0.921 | 0.345 | -0.292 | -0.518 | -0.556 | 1.35 | -0.089 (inactive)
11 | C=CCN1C(=O)[C@@]2(Cc3ccccc31)N=C(c1ccc(OCCCO)cc1)O[C@H]2c1ccccc1 | -0.519 | 0.302 (inactive) | 0.307 | 0.125 | 0.401 | 2.8 | 0.843 | 1.17 | 0.885 | 1.17 | 2.49 | 1.19 | 1.02 | 0.039 | 1.35 | 0.988 | 1.1 | 0.368 | 0.495 | -2.65 (inactive)
